This is one part of a sample in which hits are shown more often than they occur.
IL-1B inflam inh – inhibitors of inflammasome signaling (IL-1 beta secretion) | THP-1 LPS/ATP IL-1B secretion, AlphaLISA, 16 h; active compounds read low | activity change, % at 57.5 µM | 360,000 tested, 4.7% active | AID 743279; in the data active = activity change below about -50%; inconclusive = mostly about -30% to -49%
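Secreted IL-1B measured by AlphaLISA bead assay after 16 h compound exposure of THP-1 cells; compounds (final up to 57.5 uM) added 1 h before LPS (250 ng/mL) and ATP (1.25 mM) stimulation; lower signal means less secretion.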
TDP1 cell noCPT – qHTS for Inhibitors of human tyrosyl-DNA phosphodiesterase 1 (TDP1): qHTS in cells in absence of CPT | DT40 Tdp1-/- hTDP1 cells, no CPT, ATP luminescence, 48 h | Potency, µM (highest dose often 46.2 µM), actives largely listed as inhibitors | 420,000 tested, 15% active | AID 686978, 2013; also: nearly all actives have a fitted effect of over 55% in size
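Growth kinetics read by CellTiter-Glo luminescence after ≥48 hr at 37 °C. Cells: DT40 Tdp1-/- stably carrying human TDP1, 400 per well, compound exposure in the absence of CPT (DMSO vehicle).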
TDP1 cell CPT – growth inhibition of DT40 Tdp1-/-;hTDP1 cells with camptothecin (screen for TDP1 inhibitors) | 420,000 tested, 12% active | chicken DT40 Tdp1-/-;hTDP1 cells + 20 nM CPT, ATP luminescence, 48 h | AID 686979 | Potency, µM (series often up to 46.2 µM), usual class: inhibitors; also: nearly all actives have a fitted effect of over 55% in size
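Cell growth measured by CellTiter-Glo luminescence after a minimum 48 h, 37 C compound exposure with 20 nM CPT in Tdp1-knockout DT40 cells stably expressing hTDP1, seeded 400/well; qHTS titration format.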
ALOX12 inh – ALOX12 (human) lipoxygenase inhibition | P18054 | 580,000 tested, 1.1% active | purified 12hLO, xylenol orange hydroperoxide absorbance | Potency, µM (highest dose often 108 µM), hits mostly inhibitors
Target sequence (P18054 whole entry, looked up): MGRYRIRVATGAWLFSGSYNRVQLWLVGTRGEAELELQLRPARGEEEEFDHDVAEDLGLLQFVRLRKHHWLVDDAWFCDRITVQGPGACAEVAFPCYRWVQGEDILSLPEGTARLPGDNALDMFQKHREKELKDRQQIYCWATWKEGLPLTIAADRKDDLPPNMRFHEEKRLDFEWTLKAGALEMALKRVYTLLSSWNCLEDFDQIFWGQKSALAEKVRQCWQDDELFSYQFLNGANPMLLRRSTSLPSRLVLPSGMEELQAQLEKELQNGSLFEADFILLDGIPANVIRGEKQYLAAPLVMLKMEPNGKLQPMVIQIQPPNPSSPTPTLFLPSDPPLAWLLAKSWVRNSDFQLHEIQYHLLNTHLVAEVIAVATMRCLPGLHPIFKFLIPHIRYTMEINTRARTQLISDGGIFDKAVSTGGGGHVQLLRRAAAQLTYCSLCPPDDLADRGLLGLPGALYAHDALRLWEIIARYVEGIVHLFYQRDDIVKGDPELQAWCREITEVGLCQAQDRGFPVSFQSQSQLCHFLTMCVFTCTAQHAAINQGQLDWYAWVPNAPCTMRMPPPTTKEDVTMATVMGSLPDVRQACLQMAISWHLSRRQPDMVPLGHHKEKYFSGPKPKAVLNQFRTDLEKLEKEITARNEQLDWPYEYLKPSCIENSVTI
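Purified human 12hLO (150 nM final) in 25 mM Hepes, 0.01% Triton X-100, pH 7.0 was preincubated 15 min at room temperature with compound. Then 40 uM arachidonic acid was added, 30 min. Hydroperoxide was read by Fe-XO absorbance ratio 573/405 nm.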
HT1080-NT tox – kills 2HG-producing HT-1080-NT fibrosarcoma cells; 360,000 tested, 1.6% active; HT-1080-NT fibrosarcoma viability, CellTiter-Glo ATP luminescence, 48 h; Potency, µM (top dose mostly 46.1 µM), usual class: cytotoxic; AID 686970;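 also: NT is the 2HG producing partner of a matched IDH1 knockdown line; nearly all actives have a fitted effect of over 55% in size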
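Compounds were tested in concentration-response format on HT-1080-NT cells for 48 hours at 37 degrees C. Cell viability came from CellTiter-Glo luminescence; curves were classified by r2, response magnitude and activity.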
HT1080 IDH1KD tx – toxicity to HT-1080 IDH1 knockdown cells (counter line); HT-1080 IDH1 knockdown viability, ATP luminescence, 48 h; Potency, µM (titrated, usually from 46.1 µM), most hits filed as cytotoxic; 360,000 tested, 2% active; AID 686971
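CellTiter-Glo luminescence after 48 h compound exposure at 37 degrees C of IDH1-knockdown HT-1080 cells in 5% FBS RPMI. %Activity scaled between DMSO wells and cell-free media wells, with curves fitted and assigned curve classes.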
A number is an active result; – = inactive; ? = inconclusive; · = no result given; [ ] = remark or other dose. Unless noted, calls follow the shape of the dose curve; as a rule, active = well fitted curve in the direction sought with a large enough effect; inconclusive = small, poorly fitted or top-dose-only effect, or another doubt; inactive = no such curve, though single readings can be large; an effect the other way counts as inactive or inconclusive.

SMILES	IL-1B inflam inh	TDP1 cell noCPT	TDP1 cell CPT	ALOX12 inh	HT1080-NT tox	HT1080 IDH1KD tx
CCN(CC(=O)Nc1ccc2c(c1)OCCO2)c1nc(-c2cccnc2)nc2ccccc12	–	23µM	?	–	–	–
Cc1ccc(-c2nnn3c2nc(NCCc2ccc(S(N)(=O)=O)cc2)c2ccccc23)cc1	–	?	–	–	?	?
C[C@@H]1CN([C@H](C)CO)C(=O)c2cccc(NC(=O)Nc3ccc(C(F)(F)F)cc3)c2O[C@H]1CN(C)S(=O)(=O)c1cccs1	-54.6	16.4µM	8.2µM	–	?	?
COCCOCc1nc(C2CCN(C(=O)c3cc(C)n(C)n3)C2)no1 (stereo not drawn)	·	·	·	–	·	·
C=C(C)CNC(=S)N/N=C/c1ccco1	–	5.2µM	18µM	–	–	–
Cn1c2c(c3ccccc31)CCN(CCCCN1CCN(c3ccccc3)CC1)C2=O	-62	?	?	–	–	?
Cc1ccc(C(O)CCc2ccc(N)cc2)cc1 (stereo not drawn)	–	–	–	–	–	–
CSc1cccc(NC(=O)O[C@@H]2CC[C@]3(C)C(CC[C@@H](O)[C@H]3CC(=O)N3CCCC3)[C@]2(C)CO)c1 (stereo partly drawn)	·	·	·	–	·	·
O=C(O)c1cnc(/C=C/c2cc(Cl)c3c(c2)OCCCO3)s1	·	·	·	–	·	·
NC1=NC[C@H](Cc2ccccc2)N1CC1CCCCC1	–	12µM	10µM	–	–	–
O=C(Cn1ccc2ccc(Cl)cc21)Nc1ccc2[nH]ccc2c1	·	·	·	–	·	·
Cc1ccncc1-c1c(C)nn2c1N(Cc1cccc(O)c1)CCC2	·	·	·	32µM	·	·
O=C(NC(=S)NNC(=O)c1ccccc1O)c1ccccc1	–	29µM	?	–	?	–
CCOC(=O)c1cccc(NS(=O)(=O)c2cc(Br)cc3c2N(C(=O)C2CC2)CC3)c1	·	23µM	?	–	·	·
Cc1nc2scc(CC(=O)NCc3ccco3)n2c(=O)c1-c1cc(C)n(-c2ccccc2F)n1	·	·	·	–	·	·
O=C1CCCc2ccccc2N1Cc1cccc(Cl)c1	–	9.2µM	?	–	–	–
CC1=C(C(=O)N(C(C)C)C(C)C)CC(CC(=O)NC2CCCCC2)C(=O)N1Cc1ccc(C(C)(C)C)cc1 (stereo not drawn)	–	21µM	15µM	–	?	?
Cn1c(SCc2cc(=O)c3cc(Cl)ccc3[nH]2)nnc1-c1ccccc1	·	21µM	13µM	–	·	·
O=C(CSc1ccccn1)c1ccc2c(c1)OCCO2	·	·	·	–	·	·
CCCCn1c(Cc2ccccc2)n[nH]c1=S	–	?	–	?	–	–
Cc1cc(Cl)ccc1OCC(=O)Nc1ccncc1	?	5.8µM	?	–	?	–
COC(=O)N1CCn2cc(C(=O)NCc3ccc(Cl)nc3)nc2C1	·	·	·	–[6.33 µM]	·	·
COC(=O)C1OC2(OC1C(=O)OC)c1ccccc1-c1ccccc12 (stereo not drawn)	–	–	–	?	–	–
COC(=O)c1ccc(/C=C2/SC(=S)N(CCCC(=O)Nc3ccccn3)C2=O)cc1	–	21µM	21µM	–	–	?
CCc1ccc(S(=O)(=O)NCc2nc3cccnc3n2Cc2cccc(OC)c2)cc1	·	?	?	–	·	·
SMILES	IL-1B inflam inh	TDP1 cell noCPT	TDP1 cell CPT	ALOX12 inh	HT1080-NT tox	HT1080 IDH1KD tx
Cn1cccc1/C=N/NC(=O)Cc1cccc2ccccc12	–	12µM	?	–	–	?
Cn1nc(C(=O)Nc2ccnn2Cc2ccccc2Cl)c2ccccc2c1=O	·	·	·	–	·	·
CN(C)S(=O)(=O)c1ccc(C(=O)Nc2nc(-c3ccccc3)c(C(=O)c3ccccc3)s2)cc1	–	?	?	–	–	–
[O-]/[N+](=C\c1ccncc1)c1ccc(Br)cc1	–	?	8.2µM	·	–	–
O=C(C1=C(O)C(=O)N(c2ncccn2)C1c1ccc(Cl)c(Cl)c1)c1ccco1 (stereo not drawn)	–	–	–	2µM	–	–
Cc1cccc(C)c1Nc1n[nH]c(=S)s1	–	?	–	?	–	–
COc1ccc(NC(=O)c2cnc(SC)nc2C(F)(F)F)cc1OC	·	·	·	–	·	·
COc1cc(/C=C(/C#N)c2nc3ccccc3[nH]2)ccc1SC	·	·	·	–	·	·
Cc1ccccc1OCC(=O)NCC(C)(C)N1CCOCC1	–	–	–	–	–	–
CCc1cccc2c1NC(=O)C2(O)CC(=O)c1ccc(Br)cc1 (stereo not drawn)	·	·	·	–	·	·
OCCNc1c2ccccc2nc2ccccc12	–	10µM	13µM	–	23µM	23µM
CN(c1ccccc1)S(=O)(=O)c1ccc(NC(=O)c2ccccc2C(=O)O)cc1	–	?	?	?	–	–
COc1ccc(-c2nc(CN3CCN(C(=O)NCCc4ccccc4)CC3)c(C)o2)cc1	·	·	·	–	·	·
CC(C)Nc1nc(Nc2ccccc2Cl)c2sccc2n1	-62.9	23.1µM	23.1µM	–	–	–
O=C(Cn1ccccc1=O)N1CCC(N2CCSCC2)CC1	·	·	·	–	·	·
COc1ccc(C2=NN(C(=O)COc3ncnc4ccccc34)C(c3ccco3)C2)cc1 (stereo not drawn)	?	26µM	–	–	–	?
COP(=O)(OC)OC(C(=O)c1ccccc1)c1ccc(Cl)cc1 (stereo not drawn)	–	–	–	–	–	–
O=C(Nc1nnc(SCc2ccc(F)cc2)s1)c1cccnc1Cl	–	–	–	–	–	–
C[C@H]1CN=C(N(C)C)N1CCC1CCCC1	–	?	?	–	–	–
COC(=O)C1CCN(C(=O)CC(c2ccccc2)c2ccccc2Cl)CC1 (stereo not drawn)	·	·	·	–	·	·
O=C(NCC(c1cccs1)S(=O)(=O)c1cccs1)c1cccc(F)c1 (stereo not drawn)	·	18µM	16µM	–	·	·
Cc1nnc2c3ccccc3nc(N3CCN(c4cccc(Cl)c4)CC3)n12	·	11.6µM	13µM	–	·	·
O=C(Nc1cccc(-c2nc3cccnc3s2)c1)c1cccc(Br)c1	·	8.2µM	8.2µM	–	·	·
